Assay outcomes: PubChem BioAssay, several laboratories
Hits are enriched below; roughly 2.2% of the tested compounds scored in any of these assays.
IEC-6 tox: cytotoxicity in IEC-6 intestinal epithelial cells, primary screen, cytotoxicity control for KLF5 inhibitor project, cell-based, luminescence; IEC-6 cytotoxicity, luminescence viability; inhibition, % at 5 µM; 290,000 tested, 0.78% active; in the data active = inhibition above about 22%;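 also: 0% = plate median of test compound wells and 100% = cytotoxic reference compound wells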
Ba/F3 V617F tox: reduced viability of JAK2V617F-dependent Ba/F3 cells, primary screen, JAK2V617F inhibitor project, cell-based, Ba/F3 EpoR-JAK2V617F, luminescence; ATP luminescence; inhibition, % at 5.6 µM; 220,000 tested, 1.1% active; AID 1446, 2008;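 active = inhibition above the campaign mean plus 3 SD over all tested compounds, cut at about 24% in these data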;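 also: cytokine-independent growth of Ba/F3 cells driven by EpoR plus mutant JAK2; 0% = DMSO-treated cells and 100% = JAK inhibitor I control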
aSyn UTR inh: MLPCN primary screen, SNCA 5' untranslated region | alpha-synuclein 5'UTR reporter, inhibitor activity | inhibition, % (tested at 7.5 µM) | 300,000 tested, 0.82% active; in the data active = inhibition above about 60%;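 also: H4 neuroglioblastoma cells stably carrying SNCA 5'UTR luciferase fusion; 0% = DMSO wells and 100% = positive control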
APP 5UTR inh: inhibitors of APP translation via 5'UTR reporter, primary screen, APP 5'UTR luciferase, SH-SY5Y cells; SH-SY5Y APP 5'UTR-luciferase reporter, luminescence; inhibition, % at 2 µM; 190,000 tested, 0.82% active; AID 1285, 2008;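 active = inhibition above a set limit, derived from the sample mean plus 3 SD, cut at about 45% in these data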
KLF5 inhibitor: KLF5 expression inhibitors, primary screen, DLD-1 cells, luminescence. DLD-1 KLF5 promoter-luciferase reporter. inhibition, % at 5 µM. 290,000 tested, 0.23% active;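 active = inhibition above a per-plate limit of that plate's mean compound inhibition plus 3 SD, cut at about 60% in these data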;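 also: 0% = DMSO wells and 100% = LY294002 at 200 µM; higher means less KLF5 promoter-driven luciferase light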
BaF3 parental: parental Ba/F3 cell viability inhibition, counter-screen for JAK2V617F inhibitor project, murine pro-B, CellTiter-Glo luminescence; CellTiter-Glo ATP luminescence; inhibition, % at 5.6 µM; 220,000 tested, 1.1% active; AID 1486, 2009;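 active = inhibition above a per-campaign cutoff, the mean inhibition of all tested compounds plus 3 SD, cut at about 27% in these data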;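 also: 0% = DMSO wells and 100% = JAK Inhibitor I control wells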
Active calls of the source: *; . = not tested or not shown.

SMILES | IEC-6 tox | Ba/F3 V617F tox | aSyn UTR inh | APP 5UTR inh | KLF5 inhibitor | BaF3 parental
CNc1cc(CSC)nc(SCc2ccc(Cl)cc2Cl)n1 | -1 | -1 | 49 | -1 | -4 | 1
Cc1cc(C)c2ccc(N)nc2c1O | 3 | -2 | 65* | 66* | -20 | 3
CC(C)C(=O)N1CCN(c2ccc(NC(=O)c3ccc([N+](=O)[O-])o3)cc2Cl)CC1 | 6 | 10 | . | 96* | -14 | -9
NS(=O)(=O)OCCCc1ccccc1 | 0 | . | 6 | . | -8 | .
CCn1c2ccccc2c2cc(/C=N/NC(=O)c3ccccc3C)ccc21 | 4 | 2 | 0 | 79* | -17 | 10
COc1cccc(-c2c(C(=O)N/N=C/c3ccc(C)o3)nnn2-c2nonc2N)c1 | 9 | . | -14 | . | -23 | .
O=C(NCCc1ccccn1)C1CCCN1S(=O)(=O)c1ccc(Cl)cc1 (stereo not given) | 5 | . | 1 | . | 4 | .
CN(C)CCCN(C(=O)CCc1ccccc1)c1nc2ccc(Cl)cc2s1 | 3 | 0 | 109* | 10 | -16 | 7
CCOc1ccc(S(=O)(=O)N2CCCC(C(=O)NCc3ccccc3)C2)cc1 (stereo not given) | 6 | . | -5 | . | -3 | .
CS(=O)(=O)NCc1ccc(C(=O)O)cc1 | -3 | -2 | 19 | -22 | -37 | 5
O=C(CCc1ccccc1)N=C1SC2CS(=O)(=O)CC2N1c1ccccc1F (stereo not given) | -6 | . | 8 | . | -11 | .
COc1ccc(NC2CCCN(C(=O)c3ccc(C)c(N4CCNC4=O)c3)C2)cc1 (stereo not given) | -2 | . | -23 | . | -9 | .
CCN(CC(=O)Nc1c(F)cccc1F)C(=O)Cc1csc(-c2ccc(OC)c(OC)c2)n1 | . | . | 15 | . | . | .
O=S(=O)(NC(=S)NC1CCCCC1)c1ccc(Br)cc1 | -4 | 0 | -12 | 6 | -26 | 1
CC(C)c1ccc(-n2c(-c3ccccc3)c[n+]3c2CCc2ccccc2-3)cc1 | 41* | 99* | 78* | 13 | 29 | 92*
NC(=S)N/N=C/c1cccc(O)c1O | -5 | 1 | -94 | -7 | -18 | 8
COc1ccc(C(=O)NCCCOc2cccnc2)cc1OC1CCN(C(C)=O)CC1 | -1 | . | -9 | . | -7 | .
Clc1ccc(-n2ncc3c(N4CCCCCC4)ncnc32)cc1 | 3 | -4 | 78* | -27 | 3 | 0
Cc1ccc(CN2CCN(/N=C/c3ccc(C(=O)O)cc3)CC2)c(C)c1 | 7 | 8 | 11 | -12 | -4 | 53*
CCCCCCCCn1cnc2c(N)c(C)c(C)cc21 | 19 | 76* | -24 | 6 | -19 | 60*
COc1ccc2c(COC(=O)c3cccc(S(=O)(=O)NCC(C)C)c3)cc(=O)oc2c1 | -9 | . | -14 | . | -10 | .
Nc1ccc(-c2ncc(-c3ccccc3)o2)cc1 | 2 | . | 86* | . | 24 | .
COc1cccc(/C=N/NC(=O)c2ccc(-c3ccccc3)cc2)c1O | 3 | -3 | 76* | 18 | 23 | 2
CCN(CC)S(=O)(=O)c1ccc2c(c1)nc(SCn1nnc3ccccc3c1=O)n2CC | -5 | 0 | 18 | 92* | -33 | 4
Cc1ccc(O)c(N=NC2=C(O)CC(C)(C)CC2=O)c1 | -4 | 10 | 65* | 36 | -58 | 4
SMILES | IEC-6 tox | Ba/F3 V617F tox | aSyn UTR inh | APP 5UTR inh | KLF5 inhibitor | BaF3 parental
CCOc1ccc(NC(=O)Nc2cc(OCC(F)(F)F)cc(OCC(F)(F)F)c2)cc1 | -7 | -1 | 0 | -15 | -11 | 3
CN1/C(=C/C(=S)NC(=O)C2(C)CC2(Cl)Cl)C(C)(C)c2ccccc21 (stereo not given) | -9 | 20 | 1 | -35 | -20 | 58*
CCC(C(=O)Nc1cc(Cl)c(OC)cc1OC)c1ccccc1 (stereo not given) | 3 | 1 | -7 | 0 | 0 | 8
COc1cc2c3nnc(-c4ccc(F)cc4)c-3cn(Cc3ccccc3F)c2cc1OC | -2 | 1 | . | 53* | -15 | 4
Cn1cccc1/C=N/NC(=O)c1cc(-c2cccs2)nc2ccccc12 | 0 | -2 | 27 | 47* | -20 | 3
O=C(NC(Nc1ncc(S(=O)(=O)c2ccc([N+](=O)[O-])cc2)s1)(C(F)(F)F)C(F)(F)F)c1ccc(Cl)cc1 | -4 | 0 | 73* | -12 | 11 | 4
C#CC[N+](C)(C)CCCCCCCCC | -9 | 82* | 65* | -9 | -10 | 62*
CCCCOc1ncnc2c1[nH]c1ccccc12 | 4 | 0 | -81 | -11 | -23 | 35*
CCSc1nc(CC)c2c(c1C#N)CCCC2 | 2 | 0 | 15 | -2 | -15 | 5
CN(CCOc1ccc(Cl)cc1)C(=O)CN1C(=O)NC2(CCCC2)C1=O | . | . | 23 | . | . | .
Cc1ccc2nc(-c3ccc(NC(=O)CCS(=O)(=O)c4ccccc4)cc3)sc2c1 | -7 | 2 | 62* | -126 | -181 | 3
C/C(N)=C(/C#N)C(=O)COC(=O)CSc1ccccc1 | 1 | 3 | 19 | -11 | -1 | 4
CCOc1ccc(N(C(=O)Nc2ccccc2)C2=NCCC2)cc1 | 1 | -3 | -4 | -20 | -16 | 3
Cc1ccc(NC(=S)NC(=O)c2ccc(F)cc2)cc1S(=O)(=O)Nc1cccc(Cl)c1 | 11 | 3 | 81* | -6 | 26 | 7
FC(F)(F)c1ccccc1NC(=S)NN=C1CCCCCC1 | 7 | -2 | -18 | 93* | -14 | 0
Cc1ccc(-c2cnc(-c3ccncc3)o2)cc1 | -12 | 3 | -157 | -67 | -57 | 7
COc1ccccc1Oc1cc(-n2nc(C)cc2C)ncn1 | -2 | 7 | 11 | -18 | -12 | 11
CC[n+]1ccc(C)c2cc(SC(F)(F)F)ccc21 | -2 | 13 | 3 | -28 | -13 | 35*
COc1ccc2nc(/N=C/c3c(C)[nH]n(-c4ccc(C)cc4C)c3=O)sc2c1 | 12 | -2 | -52 | 2 | -9 | 5
CCn1c(/C=C/N(C(C)=O)c2ccccc2)[n+](CC)c2ccc(Cl)cc21 | 2 | -4 | -14 | -11 | -13 | 10
S=C(Nc1ccc(Cl)cc1)N1CCCCC1 | 2 | 5 | -22 | 2 | -8 | 12
CCCNC(=O)c1ccc2snnc2c1 | -10 | -2 | 12 | -29 | -49 | -1
O=C(C[N+]1(CC#Cc2ccccc2)CCCCC1)c1ccc(Cl)cc1 | 9 | 0 | -3 | -2 | -10 | 38*
CC(C)C(=O)Nc1cccc(C(=O)N2CCCCC2C)c1 (stereo not given) | 1 | 32* | 17 | -17 | -8 | 49*
